Hits are enriched below; roughly 19% of the tested compounds scored in any of these assays.
HT1080 IDH1KD tx = toxicity to HT-1080 IDH1 knockdown cells (counter line); AID 686971; Potency, µM (series often up to 46.1 µM), for inactives: at the highest dose activity, negative = toxicity, most hits filed as cytotoxic; HT-1080 IDH1 knockdown viability, ATP luminescence, 48 h; 2% of 360,000 active;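 note: potency is the fitted concentration of half-maximal effect; 0% = DMSO wells and -100% = cell-free medium wells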
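Viability of IDH1-knockdown HT-1080 fibrosarcoma cells was assessed by CellTiter-Glo after 48 h at 37 °C with titrated compound; concentration-effect curves were classified by fit quality and response size.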
HT1080NT lethal = kills 2HG-producing HT-1080-NT fibrosarcoma cells | AID 686970 | 1.6% of 360,000 active | HT-1080-NT fibrosarcoma viability, CellTiter-Glo ATP luminescence, 48 h | Potency, µM (doses to about 46.1 µM), for inactives: at the top dose activity, negative = less viability, most hits filed as cytotoxic;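 note: NT is the 2HG producing partner of a matched IDH1 knockdown line; potency is the fitted concentration of half-maximal effect; 0% = DMSO-treated cells and -100% = media-only wells without cells; nearly all actives have a fitted effect of over 55% in size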
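Read-out is CellTiter-Glo luminescence after 10 minutes at room temperature, following 48 hours' compound treatment of HT-1080-NT cells (750 cells/well, RPMI, 5% FBS, 37 degrees C).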
IL-1B inflam inh = blocks inflammasome-driven IL-1 beta release | THP-1 LPS/ATP IL-1B secretion, AlphaLISA, 16 h; stronger effect = lower value | activity change, % at 57.5 µM | 4.7% of 360,000 active | AID 743279; in the data active = activity change below about -50%; inconclusive = mostly about -30% to -49%
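Secreted IL-1B measured by AlphaLISA bead assay after 16 h compound exposure of THP-1 cells; compounds (final up to 57.5 uM) added 1 h before LPS (250 ng/mL) and ATP (1.25 mM) stimulation; lower signal means less secretion.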
TDP1 cell CPT = DT40-hTDP1 cell growth loss with CPT. Potency, µM (series often up to 46.2 µM), without a hit: top-dose activity change, negative = growth inhibition, hits mostly inhibitors. 12% of 420,000 active. chicken DT40 Tdp1-/-;hTDP1 cells + 20 nM CPT, ATP luminescence, 48 h; note: potency is the fitted concentration of half-maximal effect; nearly all actives have a fitted effect of over 55% in size
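Cell growth measured by CellTiter-Glo luminescence after a minimum 48 h, 37 C compound exposure with 20 nM CPT in Tdp1-knockout DT40 cells stably expressing hTDP1, seeded 400/well; qHTS titration format.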
uPA generation = cell surface uPA generation inhibition; Potency, µM (series often up to 38.3 µM), for the others: at the highest dose activity change, negative = inhibition, actives largely listed as inhibitors; cell surface uPA generation assay, qHTS; 0.31% of 330,000 active; active = well fitted inhibition curve with a large enough effect; inconclusive = small, poorly fitted or top-dose-only effect; inactive = no such curve, though single readings can be large or run the other way; tested in mouse RAW 264.7 cells; note: potency is the fitted concentration of half-maximal effect; nearly all actives have a fitted effect of over 55% in size
DT40 TDP1 no CPT = qHTS for Inhibitors of human tyrosyl-DNA phosphodiesterase 1 (TDP1): qHTS in cells in absence of CPT | AID 686978, 2013 | DT40 Tdp1-/- hTDP1 cells, no CPT, ATP luminescence, 48 h | Potency, µM (highest dose often 46.2 µM), for inactives: at the highest dose activity change, negative = growth inhibition, usual class: inhibitors | 15% of 420,000 active; note: potency is the fitted concentration of half-maximal effect; nearly all actives have a fitted effect of over 55% in size
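Compound effects on proliferation are scored in DT40 Tdp1-/-;hTDP1 cells in the absence of CPT. ATP levels (CellTiter-Glo luminescence) are recorded after a ≥48 hr, 37 °C incubation.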
Active calls of the source: *; i = inactive; ? = inconclusive; . = not tested or not shown; ! = a repeat was not active; [ ] = remark or other dose. Unless noted, calls come from the whole dose curve; as a rule, active = well fitted curve in the direction sought with a large enough effect; inconclusive = small, poorly fitted or top-dose-only effect, or another doubt; inactive = no such curve, though single readings can be large; an effect the other way counts as inactive or inconclusive. Unless noted, % is set by controls: 0 for no effect and ±100 for the full control effect.

SMILES	HT1080 IDH1KD tx	HT1080NT lethal	IL-1B inflam inh	TDP1 cell CPT	uPA generation	DT40 TDP1 no CPT
COc1ccc(OC)c(/C=C/C(=O)NCCc2nc3ccccc3[nH]2)c1	-15%	-1%	6	7.3µM*	0%	12µM*
Cc1cccc(S(=O)(=O)NC(=O)C2(C)CCN2C(=O)Cc2ccc(-c3ccccc3)cc2)c1 (configuration not stated)	-19%	-26%	65	4%	.	?
CC(C)NC(=O)C1CCN(C(=O)c2cc3sccc3n2Cc2ccc(F)cc2)CC1	5%[9.24 µM]	-25%	-81*	6.5µM*	?	7.3µM*
Cc1cccc(CN2CCN(CC(=O)NCc3ccc(Cl)cc3)C2=O)c1	.	.	.	1%	.	?
COc1ccc(-c2noc(CC(=O)Nc3ccc(Br)cc3C)n2)cc1	.	.	.	10%	.	-4%
COc1ccc(C(=O)C[n+]2ccccc2C)cc1	-1%	-6%	7	16µM*	2%	21µM*
Cc1nccn1-c1ccc(C(F)(F)F)cc1[N+](=O)[O-]	14%	-5%	13	-13%	-4%	?
CCN(CC(=O)Nc1ccccc1C(F)(F)F)C(=O)c1ccc(NC(=O)c2cccs2)cc1	7%	-1%	-17	15µM*	.	21µM*
O=c1oc2c3c4c(cc2c2c1CCC2)OCCN4CCC3	-20%	-12%	?	18µM*	0%	?
COc1cc(NC(=O)C2CCCN(S(=O)(=O)c3cccc4nsnc34)C2)cc(OC)c1 (configuration not stated)	-12%	-4%	-4	?	-2%	21µM*
O=C(CNc1cc(S(=O)(=O)N2CCOCC2)ccc1N1CCCC1)Nc1ccc(Cl)cc1	-3%	0%	-19	18µM*	?	18µM*
COc1ccc2cc(-c3nc(Cl)c4c5c(sc4n3)CCCC5)c(=O)oc2c1	.	.	.	-2%	.	1%
O=[N+]([O-])c1cccc(/C=N/n2c(C3CCCCC3)n[nH]c2=S)c1	0%	-1%	5	?	6%	16µM*
CCC(C(=O)OCC(=O)Nc1ccc(C)c(S(=O)(=O)N2CCOCC2)c1)c1ccccc1 (configuration not stated)	0%	-5%	-1	12µM*	?	?
COc1c2c(c(OC)c3ccccc13)[C@@]1(OC2)O[C@H](CCO)C[C@H](O)[C@H]1O	4%	4%	0	1%	.	1%
CC(C)C(=O)N1CCCC1(C)C(=O)Nc1cccc(Oc2ccccc2)c1 (configuration not stated)	16%	19%	18	?	.	?
CCN(c1ccccc1)S(=O)(=O)c1ccc(NC(=O)c2ccco2)cc1	-9%	2%	-21	?	47%	?
O=C(CSc1cccc2cccnc12)N/N=C/c1cccc(O)c1	1%	19%	-23	?	-2%	16µM*
CCc1cccc(-n2c(=O)c3cccnc3n2CC(=O)Nc2c(C)cc(C)cc2C)c1	.	.	.	?	.	23µM*
Cc1ccc(NC(=O)C2CCN(S(=O)(=O)c3cc([N+](=O)[O-])ccc3Cl)CC2)nc1	?	?	-9	16µM*	?	15µM*
Cc1ccc2nc(NC(=O)C3CCN(S(=O)(=O)c4cc([N+](=O)[O-])ccc4Cl)CC3)sc2c1	-25%	-4%	?	9.2µM*	-7%	6.5µM*
c1ccc(-c2onc(-c3ccco3)c2-c2ccc3c(c2)OCO3)cc1	12%	-3%	-9	10µM*!	-10%	11µM*!
Cc1cc(SCc2ccccc2)nc(=O)[nH]1	11%	11%	-3	-3%	-1%	4%
COC(=O)C(NC(=O)c1ccccc1)=C(C)C	22%	17%	18	18µM*	-2%	?
COc1cc(CN2C[C@@H](CO)O[C@@H](n3cnc4c(NC5CCCC5)ncnc43)C2)cc(OC)c1OC	8%	11%	-9	-7%	.	?
SMILES	HT1080 IDH1KD tx	HT1080NT lethal	IL-1B inflam inh	TDP1 cell CPT	uPA generation	DT40 TDP1 no CPT
COc1ccc(OC)c(NC(=O)COc2coc(CN3CCCc4ccccc43)cc2=O)c1	?	-16%	22	?	-2%	?
COc1ccc(/C=N/NC(=O)c2[nH]c3ccc(Br)cc3c2-c2ccccc2)cc1	0.0052µM*	0.037µM*	78	0.82µM*	-5%	0.92µM*
Cc1cc(C)c2c(=O)cc(C(=O)Nc3ccc(S(=O)(=O)Nc4nc(C)cc(C)n4)cc3)oc2c1	.	.	.	12%	.	?
O=C(Nc1ccc(F)cc1)C(c1ccnc2ccccc12)N1CCN(c2cccc(C(F)(F)F)n2)CC1 (configuration not stated)	?	?	2	?	.	21µM*
COc1cccc(-c2cc(C(=O)NC3CCCCC3)no2)c1	11%	10%	-23	8%	-3%	-2%
COc1ccc(-c2ccc(C(=O)Nc3cccc(N(C)C)c3)c3occc23)c(C)c1	-12%	-1%	0	?	.	?
Cc1cc(C(=O)NCCN2Cc3ccccc3OC(c3ccccc3F)C2)no1 (configuration not stated)	.	.	.	-4%[9.04 µM]	.	-10%
COc1cc(-c2n[nH]c(=S)n2/N=C/c2cccn2C)cc(OC)c1OC	-21%	-17%	45	?	-1%	18µM*
c1ccc2c(SCc3cn4ccccc4n3)nncc2c1	15%	8%	?	?	-14%	-27%
C[C@]12c3[nH]c4ccc(Cl)cc4c3CCN1C(=O)[C@@H](CC(=O)NCCc1ccccn1)C[C@@H]2C(=O)N1CCCCC1	-1%	1%	-17	?	-29%	26µM*
CC(C)N1CC2(CC(c3ccccc3C(F)(F)F)=NO2)CN1C(=O)c1ccc(C(C)(C)C)cc1 (configuration not stated)	-13%	-7%	44	16µM*	.	21µM*

Bioassay records deposited in PubChem BioAssay by National Center for Advancing Translational Sciences (NCATS).
